Experiments:
Experiment in all cases: DAPPL (digital affinity profiling via proximity ligation, sequencing); 10 mM Tris-HCl pH 7.5, 50 mM NaCl, 1 mM DTT, 4% glycerol, room temperature, 30 min; GST-TFs on glutathione beads, 16-mer random dsDNA library, 0.1% formaldehyde crosslink after washing; high values mean tight binding
Details in all cases: protein: recombinant; tags: N-terminal GST; dsDNA, one strand shown
[1] = biological target: T1, FLI1 (Homo sapiens, UniProt Q01543 1-452)
T1 sequence: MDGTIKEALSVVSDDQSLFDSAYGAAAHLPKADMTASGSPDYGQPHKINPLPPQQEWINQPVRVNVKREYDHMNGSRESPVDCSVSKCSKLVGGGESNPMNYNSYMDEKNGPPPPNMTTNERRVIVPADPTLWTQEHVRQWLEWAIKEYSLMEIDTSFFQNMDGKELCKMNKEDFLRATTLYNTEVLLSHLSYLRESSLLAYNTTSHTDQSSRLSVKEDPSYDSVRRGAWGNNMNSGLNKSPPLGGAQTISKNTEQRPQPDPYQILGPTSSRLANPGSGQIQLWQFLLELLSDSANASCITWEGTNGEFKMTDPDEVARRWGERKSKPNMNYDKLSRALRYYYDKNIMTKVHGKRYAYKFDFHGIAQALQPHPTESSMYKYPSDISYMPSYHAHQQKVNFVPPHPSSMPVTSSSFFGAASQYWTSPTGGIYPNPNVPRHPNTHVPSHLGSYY
Outline: (§1)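 In yeast, human transcription factors were expressed with a GST fusion, then pulled down on glutathione beads and given DNA barcodes. Pooled with a tag-only sample, they were exposed to 200 nmole of a 16-mer random double-stranded DNA library (Tris/NaCl/DTT/glycerol buffer, room temperature, 30 min), washed, crosslinked with 0.1% formaldehyde, proximity-ligated using BsaI/T4 ligase for 1 h at 37 °C, PCR-amplified and read on an Illumina NextSeq500. Each hexamer's frequency of reads for a factor, divided by the matching frequency for the tag-only sample, gives the binding signal.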

[2] = biological target: T2, ELK1 (Homo sapiens, UniProt P19419 1-428)
T2 sequence: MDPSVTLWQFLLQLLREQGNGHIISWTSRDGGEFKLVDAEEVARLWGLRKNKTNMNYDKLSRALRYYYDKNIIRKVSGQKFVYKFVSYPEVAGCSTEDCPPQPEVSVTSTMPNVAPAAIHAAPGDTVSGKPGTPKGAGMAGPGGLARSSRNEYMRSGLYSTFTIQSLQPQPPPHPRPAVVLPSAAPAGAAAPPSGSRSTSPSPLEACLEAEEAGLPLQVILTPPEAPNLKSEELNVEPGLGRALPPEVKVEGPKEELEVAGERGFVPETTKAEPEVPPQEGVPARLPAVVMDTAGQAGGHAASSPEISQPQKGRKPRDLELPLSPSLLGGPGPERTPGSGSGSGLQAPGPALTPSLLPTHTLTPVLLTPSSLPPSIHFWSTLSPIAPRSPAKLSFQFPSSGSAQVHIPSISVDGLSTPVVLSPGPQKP
Outline: as §1

[3] = biological target: ELF1 (Homo sapiens, UniProt P32519 1-619)
Outline: as §1

[4] = biological target: T3, EHF (Homo sapiens, UniProt Q9NZC4 1-300)
T3 sequence: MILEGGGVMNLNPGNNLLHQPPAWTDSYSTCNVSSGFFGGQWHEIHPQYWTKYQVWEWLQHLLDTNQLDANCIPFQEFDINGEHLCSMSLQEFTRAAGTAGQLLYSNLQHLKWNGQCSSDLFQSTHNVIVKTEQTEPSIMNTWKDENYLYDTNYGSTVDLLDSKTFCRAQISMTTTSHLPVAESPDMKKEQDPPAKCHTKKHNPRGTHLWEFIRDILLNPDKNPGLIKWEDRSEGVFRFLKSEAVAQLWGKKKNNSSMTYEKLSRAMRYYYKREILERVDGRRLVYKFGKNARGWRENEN
Outline: as §1

[5] = biological target: SPI1 (Homo sapiens, UniProt P17947 1-270)
Outline: as §1

[6] = biological target: ELF4 (Homo sapiens, UniProt Q99607 1-663)
Outline: as §1

[7] = biological target: T4, ELF3 (Homo sapiens, UniProt P78545 1-371)
T4 sequence: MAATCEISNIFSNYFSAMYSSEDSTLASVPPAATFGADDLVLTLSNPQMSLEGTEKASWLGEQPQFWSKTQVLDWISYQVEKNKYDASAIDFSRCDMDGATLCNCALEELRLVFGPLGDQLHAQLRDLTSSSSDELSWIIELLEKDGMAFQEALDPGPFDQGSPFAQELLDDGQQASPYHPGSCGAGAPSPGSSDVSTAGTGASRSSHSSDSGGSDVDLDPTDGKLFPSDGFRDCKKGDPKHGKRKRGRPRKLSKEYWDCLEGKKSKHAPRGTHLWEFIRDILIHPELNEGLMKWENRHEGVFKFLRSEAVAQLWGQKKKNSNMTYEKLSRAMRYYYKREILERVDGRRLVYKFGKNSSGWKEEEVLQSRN
Outline: as §1

[8] = biological target: CRX (Homo sapiens, UniProt O43186 1-299)
Outline: as §1

[9] = biological target: ETV1 (Homo sapiens, UniProt P50549 1-477)
Outline: as §1

[10] = biological target: T5, ERF (Homo sapiens, UniProt P50548 1-548)
T5 sequence: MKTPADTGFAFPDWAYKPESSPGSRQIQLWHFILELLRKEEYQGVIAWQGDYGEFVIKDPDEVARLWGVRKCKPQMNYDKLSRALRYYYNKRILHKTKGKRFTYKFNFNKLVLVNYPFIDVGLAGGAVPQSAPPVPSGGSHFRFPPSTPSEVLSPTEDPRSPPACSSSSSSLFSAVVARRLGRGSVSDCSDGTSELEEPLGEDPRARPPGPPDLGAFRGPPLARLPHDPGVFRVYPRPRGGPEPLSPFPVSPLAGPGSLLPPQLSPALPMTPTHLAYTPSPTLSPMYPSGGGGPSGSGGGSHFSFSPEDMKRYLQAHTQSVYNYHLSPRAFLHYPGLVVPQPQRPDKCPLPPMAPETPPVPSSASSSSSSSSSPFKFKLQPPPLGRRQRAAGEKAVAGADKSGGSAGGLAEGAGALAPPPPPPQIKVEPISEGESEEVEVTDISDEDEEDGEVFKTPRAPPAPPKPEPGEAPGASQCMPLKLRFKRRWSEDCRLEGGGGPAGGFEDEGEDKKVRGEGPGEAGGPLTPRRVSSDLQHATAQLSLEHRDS
Outline: as §1

[11] = biological target: T6, ETS2 (Homo sapiens, UniProt P15036 1-469)
T6 sequence: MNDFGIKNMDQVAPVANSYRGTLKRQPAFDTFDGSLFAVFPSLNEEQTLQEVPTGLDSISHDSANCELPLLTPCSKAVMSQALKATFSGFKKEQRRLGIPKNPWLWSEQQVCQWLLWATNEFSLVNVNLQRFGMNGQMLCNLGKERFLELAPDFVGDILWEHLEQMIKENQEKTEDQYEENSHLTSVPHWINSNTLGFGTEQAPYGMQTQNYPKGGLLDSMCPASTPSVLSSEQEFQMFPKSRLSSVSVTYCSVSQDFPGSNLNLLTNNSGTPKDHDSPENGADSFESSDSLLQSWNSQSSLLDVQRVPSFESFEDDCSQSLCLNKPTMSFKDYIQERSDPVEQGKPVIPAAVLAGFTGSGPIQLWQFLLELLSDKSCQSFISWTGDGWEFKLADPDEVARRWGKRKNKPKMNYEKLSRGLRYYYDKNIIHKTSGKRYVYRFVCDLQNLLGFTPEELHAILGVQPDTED
Outline: as §1

[12] = biological target: T7, SPDEF (Homo sapiens, UniProt O95238 1-335)
T7 sequence: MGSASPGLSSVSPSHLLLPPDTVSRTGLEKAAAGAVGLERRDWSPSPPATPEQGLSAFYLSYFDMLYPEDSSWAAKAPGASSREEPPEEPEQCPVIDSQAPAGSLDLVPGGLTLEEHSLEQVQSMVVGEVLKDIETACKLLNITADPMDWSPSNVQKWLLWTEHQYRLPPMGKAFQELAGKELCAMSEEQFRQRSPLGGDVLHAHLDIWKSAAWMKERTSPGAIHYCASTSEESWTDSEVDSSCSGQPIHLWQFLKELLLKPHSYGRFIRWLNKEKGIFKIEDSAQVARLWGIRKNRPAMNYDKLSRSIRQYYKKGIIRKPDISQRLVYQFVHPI
Outline: as §1

[13] = biological target: T8, ETV7 (Homo sapiens, UniProt Q9Y603 1-341)
T8 sequence: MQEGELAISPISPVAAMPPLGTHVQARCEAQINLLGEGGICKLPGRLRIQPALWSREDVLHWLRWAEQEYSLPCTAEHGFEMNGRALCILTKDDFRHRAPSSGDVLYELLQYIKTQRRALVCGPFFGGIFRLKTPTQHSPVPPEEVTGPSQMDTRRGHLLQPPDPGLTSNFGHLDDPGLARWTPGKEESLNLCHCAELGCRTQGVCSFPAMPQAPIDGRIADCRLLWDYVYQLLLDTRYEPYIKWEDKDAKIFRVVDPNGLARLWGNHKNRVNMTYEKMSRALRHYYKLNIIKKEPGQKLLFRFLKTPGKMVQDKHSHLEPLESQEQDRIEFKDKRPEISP
Outline: as §1

CRX, sequence (O43186 whole entry): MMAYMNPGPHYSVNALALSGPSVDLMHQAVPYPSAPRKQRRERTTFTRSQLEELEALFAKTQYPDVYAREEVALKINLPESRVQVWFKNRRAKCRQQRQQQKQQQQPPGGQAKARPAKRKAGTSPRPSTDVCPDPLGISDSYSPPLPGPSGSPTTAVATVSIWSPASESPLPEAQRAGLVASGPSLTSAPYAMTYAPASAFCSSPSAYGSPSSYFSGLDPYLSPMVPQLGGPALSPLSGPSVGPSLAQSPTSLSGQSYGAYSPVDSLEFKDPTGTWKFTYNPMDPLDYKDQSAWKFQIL
ELF4, sequence (Q99607 whole entry): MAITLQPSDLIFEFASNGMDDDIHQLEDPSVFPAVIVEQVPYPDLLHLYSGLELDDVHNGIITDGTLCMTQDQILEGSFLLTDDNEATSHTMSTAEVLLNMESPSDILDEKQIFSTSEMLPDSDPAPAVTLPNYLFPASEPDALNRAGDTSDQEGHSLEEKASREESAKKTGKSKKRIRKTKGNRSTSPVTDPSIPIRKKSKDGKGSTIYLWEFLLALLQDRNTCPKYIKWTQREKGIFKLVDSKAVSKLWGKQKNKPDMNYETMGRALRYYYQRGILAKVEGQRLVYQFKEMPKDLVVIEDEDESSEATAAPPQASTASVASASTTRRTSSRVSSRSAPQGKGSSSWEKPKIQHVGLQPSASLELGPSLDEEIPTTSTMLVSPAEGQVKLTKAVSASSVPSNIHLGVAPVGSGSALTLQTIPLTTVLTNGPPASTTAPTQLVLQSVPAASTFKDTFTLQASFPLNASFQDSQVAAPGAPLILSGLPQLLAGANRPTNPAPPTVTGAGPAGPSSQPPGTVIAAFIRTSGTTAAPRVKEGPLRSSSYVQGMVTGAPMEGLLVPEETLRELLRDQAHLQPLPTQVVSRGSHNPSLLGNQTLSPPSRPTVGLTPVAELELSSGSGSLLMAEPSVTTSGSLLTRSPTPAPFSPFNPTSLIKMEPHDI
ETV1, sequence (P50549 whole entry): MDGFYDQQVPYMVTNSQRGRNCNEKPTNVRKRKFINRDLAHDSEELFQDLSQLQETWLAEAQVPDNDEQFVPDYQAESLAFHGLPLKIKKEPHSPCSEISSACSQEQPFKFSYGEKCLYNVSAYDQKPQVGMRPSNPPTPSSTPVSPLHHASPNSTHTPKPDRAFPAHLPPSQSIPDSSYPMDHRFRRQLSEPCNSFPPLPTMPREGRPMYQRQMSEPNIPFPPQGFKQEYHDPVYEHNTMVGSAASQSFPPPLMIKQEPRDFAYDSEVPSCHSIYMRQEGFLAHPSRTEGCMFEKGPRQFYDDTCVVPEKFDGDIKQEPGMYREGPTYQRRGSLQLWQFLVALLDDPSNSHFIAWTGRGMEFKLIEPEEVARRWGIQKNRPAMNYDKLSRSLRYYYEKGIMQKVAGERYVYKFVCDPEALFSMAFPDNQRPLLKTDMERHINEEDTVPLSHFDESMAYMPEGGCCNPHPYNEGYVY
ELF1, sequence (P32519 whole entry): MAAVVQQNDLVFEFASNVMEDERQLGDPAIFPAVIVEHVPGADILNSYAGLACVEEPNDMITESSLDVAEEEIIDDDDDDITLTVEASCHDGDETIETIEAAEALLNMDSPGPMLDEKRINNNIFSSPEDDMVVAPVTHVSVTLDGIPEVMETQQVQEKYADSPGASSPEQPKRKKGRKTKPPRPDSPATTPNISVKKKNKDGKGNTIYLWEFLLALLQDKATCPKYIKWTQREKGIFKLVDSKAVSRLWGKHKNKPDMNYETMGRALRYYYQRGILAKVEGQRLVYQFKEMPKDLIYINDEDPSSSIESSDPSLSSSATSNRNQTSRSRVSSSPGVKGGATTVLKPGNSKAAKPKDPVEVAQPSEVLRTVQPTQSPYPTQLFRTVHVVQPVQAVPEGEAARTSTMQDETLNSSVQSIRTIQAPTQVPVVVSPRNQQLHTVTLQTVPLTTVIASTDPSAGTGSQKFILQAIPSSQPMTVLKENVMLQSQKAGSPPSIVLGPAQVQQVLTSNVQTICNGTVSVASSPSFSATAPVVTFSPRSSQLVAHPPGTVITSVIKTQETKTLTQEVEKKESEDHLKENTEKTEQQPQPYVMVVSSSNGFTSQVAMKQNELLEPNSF

**Q.** How did the binding signal [1] turn out when ATTGAG was run?
**A.** 1.08 fold enrichment (6-mer frequency, TF over GST control)

**Q.** And the binding signal [2]?
**A.** 1.12 fold enrichment (6-mer frequency, TF over GST control)

**Q.** What about the binding signal [3] of the same sequence?
**A.** 1 fold enrichment (6-mer frequency, TF over GST control)

**Q.** What about the binding signal [4] of the same sequence?
**A.** 1.01 fold enrichment (6-mer frequency, TF over GST control)

**Q.** And the binding signal [5]?
**A.** 1 fold enrichment (6-mer frequency, TF over GST control)

**Q.** And the binding signal [6]?
**A.** 1.05 fold enrichment (6-mer frequency, TF over GST control)

**Q.** What about the binding signal [7] of the same sequence?
**A.** 1 fold enrichment (6-mer frequency, TF over GST control)

**Q.** And the binding signal [8]?
**A.** 1.11 fold enrichment (6-mer frequency, TF over GST control)

**Q.** What about the binding signal [9] of the same sequence?
**A.** 1.01 fold enrichment (6-mer frequency, TF over GST control)

**Q.** And the binding signal [10]?
**A.** 1.02 fold enrichment (6-mer frequency, TF over GST control)

**Q.** What about the binding signal [11] of the same sequence?
**A.** 1 fold enrichment (6-mer frequency, TF over GST control)

**Q.** And the binding signal [12]?
**A.** 1.01 fold enrichment (6-mer frequency, TF over GST control)

**Q.** What about the binding signal [13] of the same sequence?
**A.** 1.08 fold enrichment (6-mer frequency, TF over GST control)

— PMC7862700, “An all-to-all approach to the identification of sequence-specific readers for epigenetic DNA modifications on cytosine”
